The list is not random: actives were taken first. Their share in the collection is about 28%.
Mac1 fbg enh: CD11b/CD18-fibrinogen binding enhancement. actives 0.07% (n = 93,000). AID 1499. activation, % at 10 µM. P05107+P11215. K562 CD11b/CD18 adhesion to fibrinogen, ATPlite luminescence;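 active = 10 µM primary screen giving 50% or more activity, confirmed by 40% or more on retest at that dose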
CYP2C19 inhib: inhibitors of human CYP2C19; CYP2C19 Supersomes, luciferin-H EGE luminescence, 30 min; inhibition, % at 5 µM; AID 778; actives 21% (n = 96,000);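 active = CYP2C19 inhibition above a set limit at 5 µM in the primary screen, cut at about 50% in these data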;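 also: plate controls were negative control wells for no effect and 2.5 mM tranylcypromine positive control for full effect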
CYP2C19 act: activators of human cytochrome P450 2C19. P33261. recombinant CYP2C19, luciferin-H EGE luminescence; stronger effect = higher value; 0 = fully inhibited enzyme, 1 = untreated enzyme. activation factor at 5 µM. 96,000 tested, under 10 active. AID 1025;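 active = activation factor of at least 2 at 5 µM in the primary screen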;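 also: 0 = wells with 2.5 mM tranylcypromine and 1 = vehicle-only wells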
CYP2C9 inh: human CYP2C9 inhibition; inhibition, % at 5 µM; CYP2C9 Supersomes, luciferin-H conversion, luminescence; actives 20% (n = 96,000);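 active = blocking of liver enzyme CYP2C9 beyond about 50% at 5 µM, limit read from the data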
Target sequence (P11712 whole entry, looked up): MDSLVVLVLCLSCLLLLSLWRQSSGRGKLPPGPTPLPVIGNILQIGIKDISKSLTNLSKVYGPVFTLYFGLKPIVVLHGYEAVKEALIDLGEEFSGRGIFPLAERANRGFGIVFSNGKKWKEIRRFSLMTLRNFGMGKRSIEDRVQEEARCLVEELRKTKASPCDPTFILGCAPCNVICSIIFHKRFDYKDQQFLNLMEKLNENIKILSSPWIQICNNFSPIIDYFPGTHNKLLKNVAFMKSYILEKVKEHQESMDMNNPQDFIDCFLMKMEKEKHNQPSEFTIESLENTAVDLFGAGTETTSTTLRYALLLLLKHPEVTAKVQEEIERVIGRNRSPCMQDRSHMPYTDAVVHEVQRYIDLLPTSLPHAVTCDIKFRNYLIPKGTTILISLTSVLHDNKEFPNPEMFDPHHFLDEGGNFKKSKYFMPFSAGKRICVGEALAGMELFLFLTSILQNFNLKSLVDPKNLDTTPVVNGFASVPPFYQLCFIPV
CD11b adhes inh: CD11b/CD18-fibrinogen binding inhibition; P05107+P11215; K562 CD11b/CD18 adhesion to fibrinogen, ATPlite luminescence; Mn2+ added to activate the integrin; inhibition, % at 10 µM; actives 0.54% (n = 93,000);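 active = primary inhibition of 50% or more at 10 µM, then 40% or more on retest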
CYP2C9 activ: increases human cytochrome P450 2C9 activity; recombinant CYP2C9, luciferin-H conversion, luminescence; stronger effect = higher value; factor 1 = untreated enzyme, 0 = blocked; actives 1.4% (n = 96,000); P11712; activation factor at 5 µM;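 active = activation factor of 2 or more for CYP2C9 at a 5 µM dose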;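 also: 0 = sulfaphenazole-blocked wells and 1 = vehicle-only wells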
Active calls of the source: *.

What do the screens show for `CCOC(=O)c1c2n(c3c(NCc4ccccc4)ncnc13)CCCC2`?
Mac1 fbg enh: -2; CYP2C19 inhib: 26; CYP2C19 act: 0.7; CYP2C9 inh: 77*; CD11b adhes inh: 15; CYP2C9 activ: 0.2

How did COC(=O)c1c(NC(=O)CN2C(=O)NC3(CCC(C(C)(C)C)CC3)C2=O)sc2c1CCCCC2 (centres undefined) do in these assays?
Mac1 fbg enh: 48; CD11b adhes inh: -3

What do the screens show for `O=C1c2ccccc2C(=O)N1c1ccc(S(=O)(=O)N2CCN(c3ccccc3)CC2)cc1`?
Mac1 fbg enh: -2; CYP2C19 inhib: 6; CYP2C19 act: 0.9; CYP2C9 inh: 15; CD11b adhes inh: 4; CYP2C9 activ: 0.9

What do the screens show for `COc1cc2c(O)c3c(c(-c4ccc5c(c4)OCO5)c2cc1OC)C(=O)OC3`?
CYP2C19 inhib: 19; CYP2C19 act: 0.8; CYP2C9 inh: 68*; CYP2C9 activ: 0.3

Results for O=C1N(Cc2ccccc2)CCCC12CCCN(Cc1ccccc1)C2=O ?
Mac1 fbg enh: 3; CYP2C19 inhib: 35; CYP2C19 act: 0.7; CYP2C9 inh: -4; CD11b adhes inh: -12; CYP2C9 activ: 1

What do the screens show for `COc1ccc(C2CC2/C(C)=N/OC(=O)c2cccs2)cc1` (centres undefined)?
Mac1 fbg enh: -1; CYP2C19 inhib: 62*; CYP2C19 act: 0.4; CYP2C9 inh: 75*; CD11b adhes inh: -10; CYP2C9 activ: 0.3

What do the screens show for `CCc1ccc(-c2nc(CN3CCCC(C(=O)O)C3)c(C)o2)cc1` (centres undefined)?
Mac1 fbg enh: -1; CYP2C19 inhib: 3; CYP2C19 act: 1; CYP2C9 inh: 10; CD11b adhes inh: -18; CYP2C9 activ: 0.9

Results for CS(=O)(=O)Nc1ccc(C(=O)NCCSC2CCCCC2)cc1 ?
Mac1 fbg enh: -1; CYP2C19 inhib: -4; CYP2C19 act: 1; CYP2C9 inh: 7; CD11b adhes inh: -30; CYP2C9 activ: 0.9

How did Cc1ccc(N(C)C(=O)N2CCN(S(=O)(=O)c3ccc4ccccc4c3)CC2)cc1 do in these assays?
Mac1 fbg enh: 1; CYP2C19 inhib: 57*; CYP2C19 act: 0.4; CYP2C9 inh: 34; CD11b adhes inh: -13; CYP2C9 activ: 0.7

What do the screens show for `CCOC(=O)Cn1c(=O)c2c(nc3n2CCCCN3c2ccc(C)cc2)n(C)c1=O`?
Mac1 fbg enh: 0; CYP2C19 inhib: -2; CYP2C19 act: 1; CYP2C9 inh: 2; CD11b adhes inh: -9; CYP2C9 activ: 1

Results for COc1ccc(-c2c3c(nc4sc(C(=O)Nc5cc(C)on5)c(N)c24)CCC3)cc1 ?
Mac1 fbg enh: 109; CYP2C19 inhib: 27; CYP2C19 act: 0.7; CYP2C9 inh: 51*; CD11b adhes inh: 27; CYP2C9 activ: 0.5

Results for COc1ccc(C)cc1NS(=O)(=O)c1ccc(NS(=O)(=O)c2ccc(NC(C)=O)cc2)cc1 ?
CYP2C19 inhib: 62*; CYP2C19 act: 0.4; CYP2C9 inh: 66*; CYP2C9 activ: 0.3

Results for COc1cc(C(=O)Nc2nc3ccc(S(=O)(=O)N4CCOCC4)cc3s2)cc(OC)c1OC ?
Mac1 fbg enh: 12; CYP2C19 inhib: 54*; CYP2C19 act: 0.5; CYP2C9 inh: 79*; CD11b adhes inh: 2; CYP2C9 activ: 0.2

What do the screens show for `CCC1(O)c2ccccc2-c2ncccc21` (centres undefined)?
Mac1 fbg enh: -2; CYP2C19 inhib: 5; CYP2C19 act: 1; CYP2C9 inh: -4; CD11b adhes inh: 16; CYP2C9 activ: 1

Results for O=C(CSc1nnc(CNc2ccc(F)cc2)n1Cc1ccccc1)NCc1ccco1 ?
Mac1 fbg enh: 2; CYP2C19 inhib: 54*; CYP2C19 act: 0.5; CYP2C9 inh: 53*; CD11b adhes inh: 1; CYP2C9 activ: 0.5

Results for O=C(NCCc1ccccc1)c1cnn2c(C(F)F)cc(C3CC3)nc12 ?
Mac1 fbg enh: -8; CYP2C19 inhib: 87*; CYP2C19 act: 0.1; CYP2C9 inh: 46; CD11b adhes inh: 2; CYP2C9 activ: 0.5

What do the screens show for `CCOC(=O)N1CCN(c2c(NCC3CCN(Cc4cccc(C)c4)CC3)c(=O)c2=O)CC1`?
Mac1 fbg enh: -5; CYP2C19 inhib: -6; CYP2C19 act: 1.1; CYP2C9 inh: -2; CD11b adhes inh: -6; CYP2C9 activ: 1

What do the screens show for `Cc1onc(-c2ccccc2Cl)c1C(=O)N1CCN(c2ccccc2)CC1`?
Mac1 fbg enh: 0; CYP2C19 inhib: 30; CYP2C19 act: 0.7; CYP2C9 inh: 46; CD11b adhes inh: 1; CYP2C9 activ: 0.5

What do the screens show for `CCSCCOC(=O)C1=C(C)NC(=O)NC1c1ccc2c(c1)OCO2` (centres undefined)?
Mac1 fbg enh: -4; CYP2C19 inhib: 36; CYP2C19 act: 0.6; CYP2C9 inh: 24; CD11b adhes inh: 18; CYP2C9 activ: 0.8

How did Cc1nc(SCC(=O)NCc2ccco2)[nH]c(=O)c1C do in these assays?
Mac1 fbg enh: -3; CYP2C19 inhib: -17; CYP2C19 act: 1.2; CYP2C9 inh: -8; CD11b adhes inh: 4; CYP2C9 activ: 1.1

Results for Cc1cc(C)n(-c2nc(SCCN(C)C)c3c4c(sc3n2)COC(C)(C)C4)n1 ?
Mac1 fbg enh: 0; CYP2C19 inhib: 23; CYP2C19 act: 0.8; CYP2C9 inh: 26; CD11b adhes inh: 33; CYP2C9 activ: 0.7

Results for CCCc1ccc(S(=O)(=O)NCCc2ccncc2)cc1 ?
Mac1 fbg enh: -4; CYP2C19 inhib: 99*; CYP2C19 act: 0; CYP2C9 inh: 98*; CD11b adhes inh: 27; CYP2C9 activ: 0

What do the screens show for `Cc1ccccc1CNC(=O)c1ccccc1`?
Mac1 fbg enh: 0; CYP2C19 inhib: 57*; CYP2C19 act: 0.4; CYP2C9 inh: 11; CD11b adhes inh: 23; CYP2C9 activ: 0.9

How did COc1ccc(/C=C2\SC(c3ccc(C)cc3)=NC2=O)cc1OC do in these assays?
Mac1 fbg enh: 6; CYP2C19 inhib: 11; CYP2C19 act: 0.9; CYP2C9 inh: 25; CD11b adhes inh: 1; CYP2C9 activ: 0.7

Results for Cc1ccc2c(CN3C(=O)NC(C)(c4ccc5c(c4)OCO5)C3=O)cc(=O)oc2c1 (centres undefined) ?
Mac1 fbg enh: -2; CYP2C19 inhib: 92*; CYP2C19 act: 0.1; CYP2C9 inh: 98*; CD11b adhes inh: 16; CYP2C9 activ: 0

How did Cc1n[nH]c(C)c1S(=O)(=O)N(CC(=O)N1CCc2ccccc21)c1ccc(C(C)C)cc1 do in these assays?
Mac1 fbg enh: 1; CYP2C19 inhib: 19; CYP2C19 act: 0.8; CYP2C9 inh: 58*; CD11b adhes inh: -14; CYP2C9 activ: 0.4

Results for O=C(Cc1cn2ccsc2n1)Nc1nc2c(s1)CCCC2 ?
Mac1 fbg enh: -1; CYP2C19 inhib: 47; CYP2C19 act: 0.5; CYP2C9 inh: 52*; CD11b adhes inh: 5; CYP2C9 activ: 0.5

How did Cc1ccc(S(=O)(=O)N2CCN(C(=O)c3cc4c(C)nn(-c5ccccc5)c4s3)CC2)cc1 do in these assays?
Mac1 fbg enh: -4; CYP2C19 inhib: 2; CYP2C19 act: 1; CYP2C9 inh: 44; CD11b adhes inh: 3; CYP2C9 activ: 0.6

High-throughput results as filed in PubChem BioAssay.
